# Key:
# Test in all cases: DAPPL (digital affinity profiling via proximity ligation, sequencing); 10 mM Tris-HCl pH 7.5, 50 mM NaCl, 1 mM DTT, 4% glycerol, room temperature, 30 min; GST-TFs on glutathione beads, 16-mer random dsDNA library, 0.1% formaldehyde crosslink after washing; high values mean tight binding
# [1] = target: T1, FLI1 (Homo sapiens, UniProt Q01543 1-452); settings: protein: recombinant; tags: N-terminal GST; dsDNA, one strand shown
# T1 sequence: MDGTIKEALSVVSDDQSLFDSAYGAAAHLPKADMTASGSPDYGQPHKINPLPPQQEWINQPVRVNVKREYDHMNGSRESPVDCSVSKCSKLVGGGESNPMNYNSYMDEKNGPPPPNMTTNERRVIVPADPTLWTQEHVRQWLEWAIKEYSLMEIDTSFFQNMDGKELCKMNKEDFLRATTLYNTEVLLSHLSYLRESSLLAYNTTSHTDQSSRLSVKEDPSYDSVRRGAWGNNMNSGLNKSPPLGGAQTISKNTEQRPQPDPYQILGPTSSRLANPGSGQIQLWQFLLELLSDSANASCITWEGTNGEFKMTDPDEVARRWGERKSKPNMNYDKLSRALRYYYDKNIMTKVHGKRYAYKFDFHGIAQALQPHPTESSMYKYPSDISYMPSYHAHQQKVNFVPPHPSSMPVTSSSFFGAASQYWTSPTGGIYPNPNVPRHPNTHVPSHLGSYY
# Summary of the method: (§1)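 The binding signal reported is, for every hexamer, its read frequency for a factor over its read frequency for the tag-only sample. Reads came from pools of yeast-expressed, GST-fused human transcription factors on glutathione beads, barcoded with DNA and mixed with that sample, which were incubated with 200 nmole of a random double-stranded 16-mer DNA library in Tris/NaCl/DTT/glycerol buffer at room temperature for 30 min. After washing, the pools were crosslinked with 0.1% formaldehyde, proximity-ligated with BsaI/T4 ligase for 1 h at 37 °C, PCR-amplified and sequenced on an Illumina NextSeq500.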
# [2] = target: T2, ELK1 (Homo sapiens, UniProt P19419 1-428); settings: protein: recombinant; tags: N-terminal GST; dsDNA, one strand shown
# T2 sequence: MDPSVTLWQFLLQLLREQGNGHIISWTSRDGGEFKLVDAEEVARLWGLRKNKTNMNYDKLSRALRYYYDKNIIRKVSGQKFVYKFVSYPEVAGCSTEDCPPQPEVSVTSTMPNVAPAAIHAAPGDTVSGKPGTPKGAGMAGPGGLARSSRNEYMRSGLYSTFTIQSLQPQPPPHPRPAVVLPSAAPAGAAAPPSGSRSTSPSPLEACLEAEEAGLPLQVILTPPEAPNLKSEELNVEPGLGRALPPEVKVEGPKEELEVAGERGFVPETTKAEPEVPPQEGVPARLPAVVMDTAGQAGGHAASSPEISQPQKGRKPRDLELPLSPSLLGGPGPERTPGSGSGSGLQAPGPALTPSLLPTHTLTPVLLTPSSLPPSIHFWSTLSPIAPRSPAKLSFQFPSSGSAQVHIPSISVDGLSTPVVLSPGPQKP
# Summary of the method: as §1
# [3] = target: T3, GABPA (Homo sapiens, UniProt Q06546 1-454); settings: protein: recombinant; tags: N-terminal GST; dsDNA, one strand shown
# T3 sequence: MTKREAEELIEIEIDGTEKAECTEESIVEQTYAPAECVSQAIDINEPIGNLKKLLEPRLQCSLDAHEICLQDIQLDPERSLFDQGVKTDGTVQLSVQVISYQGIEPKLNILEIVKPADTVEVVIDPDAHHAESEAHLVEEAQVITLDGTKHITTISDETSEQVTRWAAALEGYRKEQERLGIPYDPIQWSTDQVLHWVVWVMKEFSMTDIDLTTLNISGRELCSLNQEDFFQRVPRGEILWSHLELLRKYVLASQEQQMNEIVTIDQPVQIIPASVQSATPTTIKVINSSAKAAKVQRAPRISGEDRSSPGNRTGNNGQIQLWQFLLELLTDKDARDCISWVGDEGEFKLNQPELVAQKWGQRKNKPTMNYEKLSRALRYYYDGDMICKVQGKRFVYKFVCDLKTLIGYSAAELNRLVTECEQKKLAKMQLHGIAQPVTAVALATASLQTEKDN
# Summary of the method: as §1
# [4] = target: T4, ERG (Homo sapiens, UniProt P11308 1-479); settings: protein: recombinant; tags: N-terminal GST; dsDNA, one strand shown
# T4 sequence: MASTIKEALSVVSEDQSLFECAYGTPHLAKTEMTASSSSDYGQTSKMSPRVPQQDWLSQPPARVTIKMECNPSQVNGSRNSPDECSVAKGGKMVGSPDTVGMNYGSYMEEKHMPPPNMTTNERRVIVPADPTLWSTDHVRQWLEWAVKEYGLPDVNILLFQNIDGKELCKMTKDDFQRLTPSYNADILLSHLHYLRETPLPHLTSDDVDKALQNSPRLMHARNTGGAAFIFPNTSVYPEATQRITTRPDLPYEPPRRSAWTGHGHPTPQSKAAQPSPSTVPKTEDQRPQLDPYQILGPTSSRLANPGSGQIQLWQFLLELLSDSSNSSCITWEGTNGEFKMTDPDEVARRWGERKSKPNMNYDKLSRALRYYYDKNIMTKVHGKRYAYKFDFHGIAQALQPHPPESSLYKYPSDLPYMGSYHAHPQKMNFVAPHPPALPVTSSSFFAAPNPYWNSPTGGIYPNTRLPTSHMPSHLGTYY
# Summary of the method: as §1
# [5] = target: ELF1 (Homo sapiens, UniProt P32519 1-619); settings: protein: recombinant; tags: N-terminal GST; dsDNA, one strand shown
# Summary of the method: as §1
# [6] = target: T5, EHF (Homo sapiens, UniProt Q9NZC4 1-300); settings: protein: recombinant; tags: N-terminal GST; dsDNA, one strand shown
# T5 sequence: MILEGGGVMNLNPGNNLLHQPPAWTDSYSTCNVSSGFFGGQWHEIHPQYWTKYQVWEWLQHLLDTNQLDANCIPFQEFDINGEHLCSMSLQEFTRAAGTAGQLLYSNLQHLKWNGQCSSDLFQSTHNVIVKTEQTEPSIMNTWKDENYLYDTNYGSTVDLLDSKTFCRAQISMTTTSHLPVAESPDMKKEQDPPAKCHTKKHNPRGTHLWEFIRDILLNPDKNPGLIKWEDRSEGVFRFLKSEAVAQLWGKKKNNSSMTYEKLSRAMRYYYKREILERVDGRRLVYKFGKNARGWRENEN
# Summary of the method: as §1
# [7] = target: SPI1 (Homo sapiens, UniProt P17947 1-270); settings: protein: recombinant; tags: N-terminal GST; dsDNA, one strand shown
# Summary of the method: as §1
# [8] = target: SPIB (Homo sapiens, UniProt Q01892 1-262); settings: protein: recombinant; tags: N-terminal GST; dsDNA, one strand shown
# Summary of the method: as §1
# [9] = target: T6, ELK3 (Homo sapiens, UniProt P41970 1-407); settings: protein: recombinant; tags: N-terminal GST; dsDNA, one strand shown
# T6 sequence: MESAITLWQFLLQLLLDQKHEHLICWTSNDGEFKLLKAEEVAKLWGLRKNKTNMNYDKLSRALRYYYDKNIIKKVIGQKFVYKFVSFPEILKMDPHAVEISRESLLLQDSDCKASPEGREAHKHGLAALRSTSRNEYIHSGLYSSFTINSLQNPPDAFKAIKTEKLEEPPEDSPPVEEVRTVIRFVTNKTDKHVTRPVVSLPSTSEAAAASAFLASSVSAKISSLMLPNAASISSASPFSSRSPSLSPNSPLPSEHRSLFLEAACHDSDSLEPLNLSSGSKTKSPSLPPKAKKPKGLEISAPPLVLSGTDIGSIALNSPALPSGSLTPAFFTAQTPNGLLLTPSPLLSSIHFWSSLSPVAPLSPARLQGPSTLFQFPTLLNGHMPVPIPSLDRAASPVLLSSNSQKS
# Summary of the method: as §1
# [10] = target: T7, FEV (Homo sapiens, UniProt Q99581 1-238); settings: protein: recombinant; tags: N-terminal GST; dsDNA, one strand shown
# T7 sequence: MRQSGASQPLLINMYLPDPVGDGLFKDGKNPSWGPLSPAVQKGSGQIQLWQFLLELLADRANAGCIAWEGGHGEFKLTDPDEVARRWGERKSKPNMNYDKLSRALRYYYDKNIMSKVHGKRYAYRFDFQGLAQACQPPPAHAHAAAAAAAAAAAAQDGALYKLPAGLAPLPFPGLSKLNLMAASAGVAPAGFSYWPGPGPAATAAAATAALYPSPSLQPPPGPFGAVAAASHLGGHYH
# Summary of the method: as §1
# [11] = target: ETV5 (Homo sapiens, UniProt P41161 1-510); settings: protein: recombinant; tags: N-terminal GST; dsDNA, one strand shown
# Summary of the method: as §1
# [12] = target: HSF1 (Homo sapiens, UniProt Q00613 1-529); settings: protein: recombinant; tags: N-terminal GST; chain copies: 3; dsDNA, one strand shown
# Summary of the method: as §1
# [13] = target: T8, SPIC (Homo sapiens, UniProt Q8N5J4 1-248); settings: protein: recombinant; tags: N-terminal GST; dsDNA, one strand shown
# T8 sequence: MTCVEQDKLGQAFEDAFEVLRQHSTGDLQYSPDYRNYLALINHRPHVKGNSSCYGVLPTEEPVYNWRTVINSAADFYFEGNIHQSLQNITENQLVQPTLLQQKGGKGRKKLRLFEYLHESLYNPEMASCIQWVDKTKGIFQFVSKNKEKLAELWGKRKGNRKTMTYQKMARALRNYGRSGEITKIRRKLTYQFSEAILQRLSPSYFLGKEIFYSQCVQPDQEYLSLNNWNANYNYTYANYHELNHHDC
# Summary of the method: as §1
# [14] = target: ELF4 (Homo sapiens, UniProt Q99607 1-663); settings: protein: recombinant; tags: N-terminal GST; dsDNA, one strand shown
# Summary of the method: as §1
# [15] = target: T9, ELK4 (Homo sapiens, UniProt P28324-2 1-405); settings: protein: recombinant; tags: N-terminal GST; dsDNA, one strand shown
# T9 sequence: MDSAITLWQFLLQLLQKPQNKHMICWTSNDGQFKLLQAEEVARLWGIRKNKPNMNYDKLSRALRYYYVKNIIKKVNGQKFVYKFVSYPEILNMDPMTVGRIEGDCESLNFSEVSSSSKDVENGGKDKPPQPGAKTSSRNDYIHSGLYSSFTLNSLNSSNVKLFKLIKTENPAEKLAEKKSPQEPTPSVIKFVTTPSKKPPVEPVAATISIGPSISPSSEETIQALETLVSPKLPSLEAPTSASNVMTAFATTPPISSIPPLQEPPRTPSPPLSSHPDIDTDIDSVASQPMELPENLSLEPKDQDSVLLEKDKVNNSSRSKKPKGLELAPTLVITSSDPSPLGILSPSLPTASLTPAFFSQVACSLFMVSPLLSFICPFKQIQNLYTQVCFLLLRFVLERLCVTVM
# Summary of the method: as §1
# [16] = target: T10, ETV2 (Homo sapiens, UniProt O00321 1-342); settings: protein: recombinant; tags: N-terminal GST; dsDNA, one strand shown
# T10 sequence: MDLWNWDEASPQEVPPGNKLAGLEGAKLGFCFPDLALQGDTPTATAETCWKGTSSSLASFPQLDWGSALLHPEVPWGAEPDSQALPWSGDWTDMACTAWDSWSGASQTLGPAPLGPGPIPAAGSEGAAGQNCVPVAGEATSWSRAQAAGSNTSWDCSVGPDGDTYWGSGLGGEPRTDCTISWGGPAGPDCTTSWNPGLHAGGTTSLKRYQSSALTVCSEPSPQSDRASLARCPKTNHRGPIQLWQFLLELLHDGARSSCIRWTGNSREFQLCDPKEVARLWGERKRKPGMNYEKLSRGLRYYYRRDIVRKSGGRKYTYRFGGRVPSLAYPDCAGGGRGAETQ
# Summary of the method: as §1
# [17] = target: T11, ELF3 (Homo sapiens, UniProt P78545 1-371); settings: protein: recombinant; tags: N-terminal GST; dsDNA, one strand shown
# T11 sequence: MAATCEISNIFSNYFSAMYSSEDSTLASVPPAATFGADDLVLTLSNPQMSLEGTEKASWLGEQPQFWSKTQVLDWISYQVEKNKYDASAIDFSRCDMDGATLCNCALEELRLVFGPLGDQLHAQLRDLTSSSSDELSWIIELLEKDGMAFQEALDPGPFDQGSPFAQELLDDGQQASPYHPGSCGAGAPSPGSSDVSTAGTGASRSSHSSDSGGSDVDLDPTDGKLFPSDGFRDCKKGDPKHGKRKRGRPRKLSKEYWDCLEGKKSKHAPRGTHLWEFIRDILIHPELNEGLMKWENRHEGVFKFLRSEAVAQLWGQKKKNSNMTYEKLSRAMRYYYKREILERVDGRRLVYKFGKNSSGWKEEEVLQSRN
# Summary of the method: as §1
# [18] = target: CRX (Homo sapiens, UniProt O43186 1-299); settings: protein: recombinant; tags: N-terminal GST; dsDNA, one strand shown
# Summary of the method: as §1
# [19] = target: ETV1 (Homo sapiens, UniProt P50549 1-477); settings: protein: recombinant; tags: N-terminal GST; dsDNA, one strand shown
# Summary of the method: as §1
# ETV1, sequence (P50549 whole entry): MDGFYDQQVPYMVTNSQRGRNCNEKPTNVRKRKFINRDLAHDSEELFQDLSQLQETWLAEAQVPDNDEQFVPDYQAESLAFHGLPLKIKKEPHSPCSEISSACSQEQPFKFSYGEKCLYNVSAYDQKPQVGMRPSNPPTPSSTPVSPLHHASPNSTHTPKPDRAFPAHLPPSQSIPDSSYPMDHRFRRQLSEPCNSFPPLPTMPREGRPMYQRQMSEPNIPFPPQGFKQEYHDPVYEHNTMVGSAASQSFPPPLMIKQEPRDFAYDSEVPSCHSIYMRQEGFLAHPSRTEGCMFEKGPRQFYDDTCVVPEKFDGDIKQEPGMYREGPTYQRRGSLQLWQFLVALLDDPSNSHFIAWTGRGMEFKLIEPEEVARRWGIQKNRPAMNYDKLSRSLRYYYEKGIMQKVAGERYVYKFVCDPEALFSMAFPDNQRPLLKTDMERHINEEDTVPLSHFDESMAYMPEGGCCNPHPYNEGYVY
# ETV5, sequence (P41161 whole entry): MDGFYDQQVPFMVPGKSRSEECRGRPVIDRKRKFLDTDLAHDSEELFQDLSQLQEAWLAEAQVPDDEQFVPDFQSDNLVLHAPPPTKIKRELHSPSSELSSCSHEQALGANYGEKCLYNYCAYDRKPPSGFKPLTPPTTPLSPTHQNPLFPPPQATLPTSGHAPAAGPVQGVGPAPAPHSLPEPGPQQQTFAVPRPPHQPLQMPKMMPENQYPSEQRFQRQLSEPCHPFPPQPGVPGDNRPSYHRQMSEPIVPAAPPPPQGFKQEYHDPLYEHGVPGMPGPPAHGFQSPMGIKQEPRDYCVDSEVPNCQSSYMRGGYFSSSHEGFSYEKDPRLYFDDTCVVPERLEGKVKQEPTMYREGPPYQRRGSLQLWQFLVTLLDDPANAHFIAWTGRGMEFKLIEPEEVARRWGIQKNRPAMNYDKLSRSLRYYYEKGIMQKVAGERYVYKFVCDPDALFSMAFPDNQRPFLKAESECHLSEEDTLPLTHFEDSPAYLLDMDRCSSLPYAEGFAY
# SPIB, sequence (Q01892 whole entry): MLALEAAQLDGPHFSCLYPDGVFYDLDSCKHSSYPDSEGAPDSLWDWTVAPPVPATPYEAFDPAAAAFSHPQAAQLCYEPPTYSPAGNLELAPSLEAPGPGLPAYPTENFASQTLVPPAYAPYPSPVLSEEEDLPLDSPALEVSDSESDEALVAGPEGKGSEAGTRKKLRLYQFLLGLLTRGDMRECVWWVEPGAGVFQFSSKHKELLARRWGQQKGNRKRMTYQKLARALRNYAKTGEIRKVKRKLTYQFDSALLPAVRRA
# HSF1, sequence (Q00613 whole entry): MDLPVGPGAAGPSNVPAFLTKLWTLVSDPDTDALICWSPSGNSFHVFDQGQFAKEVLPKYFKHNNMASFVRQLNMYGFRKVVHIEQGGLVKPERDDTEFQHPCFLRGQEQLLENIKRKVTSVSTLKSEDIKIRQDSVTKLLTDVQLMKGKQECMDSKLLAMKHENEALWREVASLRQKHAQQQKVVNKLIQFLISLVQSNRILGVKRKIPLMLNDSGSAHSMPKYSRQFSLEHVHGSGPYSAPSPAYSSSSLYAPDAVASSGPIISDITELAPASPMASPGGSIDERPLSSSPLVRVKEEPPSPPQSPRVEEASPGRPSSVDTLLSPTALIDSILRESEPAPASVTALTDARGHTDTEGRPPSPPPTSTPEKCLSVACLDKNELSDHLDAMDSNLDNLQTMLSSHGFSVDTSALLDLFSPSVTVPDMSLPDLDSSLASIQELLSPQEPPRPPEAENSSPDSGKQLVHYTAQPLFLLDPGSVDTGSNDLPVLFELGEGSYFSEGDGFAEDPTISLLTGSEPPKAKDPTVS
# CRX, sequence (O43186 whole entry): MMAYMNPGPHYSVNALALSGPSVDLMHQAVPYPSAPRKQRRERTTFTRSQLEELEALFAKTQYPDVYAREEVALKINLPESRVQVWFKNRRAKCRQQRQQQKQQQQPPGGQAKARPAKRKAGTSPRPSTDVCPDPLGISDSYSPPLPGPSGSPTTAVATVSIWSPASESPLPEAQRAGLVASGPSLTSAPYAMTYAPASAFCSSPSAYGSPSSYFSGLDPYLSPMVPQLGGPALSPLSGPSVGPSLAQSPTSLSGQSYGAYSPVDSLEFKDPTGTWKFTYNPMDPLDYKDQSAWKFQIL
# ELF4, sequence (Q99607 whole entry): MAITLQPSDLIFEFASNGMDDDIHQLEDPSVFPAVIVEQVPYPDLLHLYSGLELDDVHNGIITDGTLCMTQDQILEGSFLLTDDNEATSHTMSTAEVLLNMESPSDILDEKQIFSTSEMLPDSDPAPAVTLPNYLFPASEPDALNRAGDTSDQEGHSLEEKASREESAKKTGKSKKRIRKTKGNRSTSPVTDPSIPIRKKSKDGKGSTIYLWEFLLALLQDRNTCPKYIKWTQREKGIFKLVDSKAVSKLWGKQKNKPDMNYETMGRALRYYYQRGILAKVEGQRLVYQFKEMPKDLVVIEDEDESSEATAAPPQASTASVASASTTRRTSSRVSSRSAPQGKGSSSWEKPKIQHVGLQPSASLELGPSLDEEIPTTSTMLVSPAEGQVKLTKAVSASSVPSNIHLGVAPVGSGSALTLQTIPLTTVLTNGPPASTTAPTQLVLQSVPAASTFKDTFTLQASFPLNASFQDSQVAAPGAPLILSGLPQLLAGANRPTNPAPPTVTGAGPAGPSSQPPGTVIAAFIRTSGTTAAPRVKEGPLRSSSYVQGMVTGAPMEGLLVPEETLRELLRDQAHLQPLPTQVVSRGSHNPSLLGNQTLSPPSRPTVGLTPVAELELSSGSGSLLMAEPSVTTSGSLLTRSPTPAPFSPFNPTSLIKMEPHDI
# ELF1, sequence (P32519 whole entry): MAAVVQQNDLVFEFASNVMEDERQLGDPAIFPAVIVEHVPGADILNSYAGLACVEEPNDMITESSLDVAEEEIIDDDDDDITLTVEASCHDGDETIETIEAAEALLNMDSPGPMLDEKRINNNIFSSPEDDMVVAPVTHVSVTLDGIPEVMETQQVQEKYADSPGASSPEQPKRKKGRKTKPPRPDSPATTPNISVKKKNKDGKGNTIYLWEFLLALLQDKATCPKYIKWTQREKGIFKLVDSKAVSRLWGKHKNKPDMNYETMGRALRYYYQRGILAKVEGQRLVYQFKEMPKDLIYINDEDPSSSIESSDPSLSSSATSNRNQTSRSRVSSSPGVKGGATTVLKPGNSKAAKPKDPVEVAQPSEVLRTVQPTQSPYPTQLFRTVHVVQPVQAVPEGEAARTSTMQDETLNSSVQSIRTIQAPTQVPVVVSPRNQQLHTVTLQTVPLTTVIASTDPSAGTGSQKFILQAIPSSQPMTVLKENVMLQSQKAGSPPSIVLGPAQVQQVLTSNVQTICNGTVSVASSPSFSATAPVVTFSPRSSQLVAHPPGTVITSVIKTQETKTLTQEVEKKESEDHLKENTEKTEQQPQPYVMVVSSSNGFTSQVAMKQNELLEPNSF
sequence,measurement,setting,value
ACTTGT,binding signal,[1],"1.27 fold enrichment (6-mer frequency, TF over GST control)"
same,binding signal,[2],"1.35 fold enrichment (6-mer frequency, TF over GST control)"
same,binding signal,[3],"1.29 fold enrichment (6-mer frequency, TF over GST control)"
same,binding signal,[4],"1.15 fold enrichment (6-mer frequency, TF over GST control)"
same,binding signal,[5],"1.29 fold enrichment (6-mer frequency, TF over GST control)"
same,binding signal,[6],"1.31 fold enrichment (6-mer frequency, TF over GST control)"
same,binding signal,[7],"1.3 fold enrichment (6-mer frequency, TF over GST control)"
same,binding signal,[8],"1.45 fold enrichment (6-mer frequency, TF over GST control)"
same,binding signal,[9],"1.31 fold enrichment (6-mer frequency, TF over GST control)"
same,binding signal,[10],"1.28 fold enrichment (6-mer frequency, TF over GST control)"
same,binding signal,[11],"1.21 fold enrichment (6-mer frequency, TF over GST control)"
same,binding signal,[12],"1.12 fold enrichment (6-mer frequency, TF over GST control)"
same,binding signal,[13],"1.08 fold enrichment (6-mer frequency, TF over GST control)"
same,binding signal,[14],"1.37 fold enrichment (6-mer frequency, TF over GST control)"
same,binding signal,[15],"1.36 fold enrichment (6-mer frequency, TF over GST control)"
same,binding signal,[16],"1.31 fold enrichment (6-mer frequency, TF over GST control)"
same,binding signal,[17],"1.16 fold enrichment (6-mer frequency, TF over GST control)"
same,binding signal,[18],"1.1 fold enrichment (6-mer frequency, TF over GST control)"
same,binding signal,[19],"1.29 fold enrichment (6-mer frequency, TF over GST control)"
